Screening data (PubChem BioAssay)
Cy5 interf NS3h – Cy5 fluorescence interference, HCV helicase counter-screen; fluorescence interference ratio at 100 µM; hit rate 6% among 16,000; Cy5-dT15 DNA with NS3h; actives lie on both sides; signal over control mean, under 1 quenches; AID 720488;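 active = compound fluorescence over control fluorescence at most 0.8, a quencher, or at least a set upper limit, an enhancer; inactive = ratio between 0.8 and the set upper limit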
NS3h inh CB – hepatitis C NS3 helicase inhibition, primary screen; NS3h Cy5-dT15 DNA binding, fluorescence polarization; hit rate 1.6% among 16,000; inhibition, % at 100 µM;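 active = inhibition above the average over every tested compound plus 3 SD, cut at about 40% in these data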
An asterisk follows results filed as active. Compounds with a hit are over-represented: about 7.6% of the library has one in this group of screens.

CCN(CC)c1ccc(/C=C2\C(=O)NC(=O)N(c3cccc(C)c3)C2=O)c(OC)c1 was read as Cy5 interf NS3h 1.3* and NS3h inh CB 13.
Screening O=C(Nc1cccc(Cl)c1)Nc1nnc(CSCc2ccc(Cl)cc2Cl)s1 returned Cy5 interf NS3h 0.94 and NS3h inh CB 0.
Screening Cc1cc2ncn(C(=O)c3cc([N+](=O)[O-])ccc3Cl)c2cc1C returned Cy5 interf NS3h 0.95 and NS3h inh CB -3.
Screening CC(=C(C#N)C#N)c1ccc2c(c1)OCCO2 returned Cy5 interf NS3h 0.97 and NS3h inh CB 2.
`COc1ccc(/C=C2/SC(=S)N(c3cccc(C(F)(F)F)c3)C2=O)cc1` gave Cy5 interf NS3h 1 and NS3h inh CB 4.
CCN(CC)CC#CCC(C(=O)c1ccccc1)C(=O)C(C)(C)OC (configuration not stated) was read as Cy5 interf NS3h 0.95 and NS3h inh CB -13.
For Cc1cc(NC(=O)c2ccccc2I)ccc1-c1cc2ccccc2oc1=O the results were Cy5 interf NS3h 1 and NS3h inh CB 14.
Cc1ccc(C(O)=C2C(=O)C(=O)N(CCCC(=O)O)C2c2ccc(Br)cc2)cc1 (configuration not stated) was read as Cy5 interf NS3h 1.2* and NS3h inh CB 9.
Screening O=c1[nH]c(=O)n(-c2ccc(Br)cc2)c(O)c1C=C1C=CC=N1 returned Cy5 interf NS3h 0.83 and NS3h inh CB -2.
`O=C(Nc1ccc(Br)cn1)c1cc2n(n1)C(C(F)(F)F)CC(c1ccccc1)N2` (configuration not stated) gave Cy5 interf NS3h 0.7* and NS3h inh CB 24.
For COc1ccc(NC(=O)CSc2ccncc2)c([N+](=O)[O-])c1 the results were Cy5 interf NS3h 0.64* and NS3h inh CB -1.
`Cc1ccc(C(=O)Nc2ccc3oc(-c4ccc(F)cc4Cl)nc3c2)cc1[N+](=O)[O-]` gave Cy5 interf NS3h 0.74* and NS3h inh CB 6.
For CCOCCOC(=O)c1ccc(NC(=O)c2cccnc2)cc1 the results were Cy5 interf NS3h 1 and NS3h inh CB -6.
`O=C(Nc1ccc(Oc2ccccc2)cc1)c1ccc([N+](=O)[O-])cc1` gave Cy5 interf NS3h 1 and NS3h inh CB 2.
Screening CC(=O)N(/C=C1\Sc2ccccc2C1=O)c1ccc(C)cc1 returned Cy5 interf NS3h 1.1 and NS3h inh CB 8.
C=CCNC(=O)CN(c1ccc(OC)c(Cl)c1)S(=O)(=O)c1ccccc1 was read as Cy5 interf NS3h 1 and NS3h inh CB 8.
Screening COc1cccc(C=C2C(=O)c3ccccc3C2=O)c1 returned Cy5 interf NS3h 1 and NS3h inh CB 24.
`NC(=O)CCN1C(=O)/C(=C\c2ccc(F)cc2)SC1=S` gave Cy5 interf NS3h 1.1 and NS3h inh CB 14.
Screening COCP(=O)(c1ccccc1)c1ccccc1 returned Cy5 interf NS3h 0.91 and NS3h inh CB -9.
`COc1ccc(C(=O)NCCCNc2ccc([N+](=O)[O-])cc2Cl)cc1OC` gave Cy5 interf NS3h 0.98 and NS3h inh CB 16.
CN1CCN(c2ccc([N+](=O)[O-])c(NCc3ccc(Cl)cc3)c2)CC1 was read as Cy5 interf NS3h 0.96 and NS3h inh CB 15.
Screening Nc1ccc(NC(=O)c2ccc(Cl)cc2Cl)c(Cl)c1 returned Cy5 interf NS3h 0.63* and NS3h inh CB 4.
For COc1ccc(N2C(=O)/C(=C\c3ccccc3C)SC2=S)cc1 the results were Cy5 interf NS3h 1.2* and NS3h inh CB 10.
COc1ccc(N(CC(=O)NCC(C)C)S(=O)(=O)c2ccc(C)cc2)cc1 was read as Cy5 interf NS3h 1 and NS3h inh CB 4.
For O=Cc1ccc(OC(=O)c2ccccc2I)cc1 the results were Cy5 interf NS3h 0.7* and NS3h inh CB 15.
Screening O=C(COc1cccc2ccccc12)Nc1ccc2c(c1)OCCO2 returned Cy5 interf NS3h 0.68* and NS3h inh CB 26.
Screening COc1cc(C=C2C(=O)NC(=S)NC2=O)cc(Br)c1O returned Cy5 interf NS3h 1 and NS3h inh CB 31.
O=C(CSc1nnc(-c2ccc(Cl)cc2Cl)o1)Nc1ccccc1 was read as Cy5 interf NS3h 1 and NS3h inh CB 1.
Cc1ccc(OCC(=O)Nc2ccc(I)cc2Cl)cc1 was read as Cy5 interf NS3h 1 and NS3h inh CB 13.
O=C1/C(=C/c2ccc([N+](=O)[O-])cc2)NC(=S)N1c1ccccc1 was read as Cy5 interf NS3h 0.89 and NS3h inh CB 8.
Screening CCCC1=NN(C(=O)c2ccc(Br)cc2)C(O)(C(F)(F)F)C1 (configuration not stated) returned Cy5 interf NS3h 0.96 and NS3h inh CB 3.
Screening COc1ccc(C(=O)N/C(=C\c2ccc(-c3cccc([N+](=O)[O-])c3)o2)C(=O)NCCCN2CCOCC2)cc1 returned Cy5 interf NS3h 0.77* and NS3h inh CB 11.
COc1ccc(NC(=O)CN(c2ccc(Cl)cc2)S(=O)(=O)c2ccccc2)cc1 was read as Cy5 interf NS3h 1 and NS3h inh CB 11.
Screening Cc1ccc(S(=O)(=O)N(CC(O)CN(CC(C)C)CC(C)C)c2cccc(C)c2)cc1 (configuration not stated) returned Cy5 interf NS3h 0.77* and NS3h inh CB 12.
For Cc1cc(C)cc(Nc2cc(=O)n(C)c(=O)n2C)c1 the results were Cy5 interf NS3h 0.94 and NS3h inh CB 2.
COc1ccc(N=C2C(=O)Nc3ccc(C)c(Br)c32)cc1 was read as Cy5 interf NS3h 0.66* and NS3h inh CB 21.
CCOc1ccccc1/C=C1/C(=O)NN(c2ccc(C)c(C)c2)C1=O was read as Cy5 interf NS3h 0.91 and NS3h inh CB 16.
For CCOc1ccccc1NC(=O)c1ccc(C)c([N+](=O)[O-])c1 the results were Cy5 interf NS3h 0.75* and NS3h inh CB 18.
`COc1cc(NC(=O)c2cccc([N+](=O)[O-])c2)ccc1NC(=O)c1ccco1` gave Cy5 interf NS3h 0.73* and NS3h inh CB -15.
C=CCc1ccccc1OCCOc1ccc(/C=C2/SC(=S)N(C)C2=O)cc1 was read as Cy5 interf NS3h 0.99 and NS3h inh CB -2.
For CCc1cc(C)cc(OCCOc2ccccc2/C=C2/SC(=S)N(C)C2=O)c1 the results were Cy5 interf NS3h 1.1 and NS3h inh CB -1.
For NC(=O)c1nn2c(c1Cl)NC(c1cccs1)CC2C(F)(F)F (configuration not stated) the results were Cy5 interf NS3h 0.67* and NS3h inh CB 0.
Screening CCOc1cccc2c1N(C(=O)Cc1ccccc1)C(C)(C)c1ssc(=S)c1-2 returned Cy5 interf NS3h 1 and NS3h inh CB 12.
For COc1cc(C(=O)N2CCN(C(=O)c3cccs3)CC2)cc(OC)c1OC the results were Cy5 interf NS3h 1.1 and NS3h inh CB -4.
`COc1ccc(OC)c(Cn2c(O)c(C=C3C=CC=N3)c(=O)[nH]c2=O)c1` gave Cy5 interf NS3h 0.88 and NS3h inh CB 17.
For O=C(/C=C/c1ccccc1F)c1c(-c2ccccc2)c2cc(Br)ccc2[nH]c1=O the results were Cy5 interf NS3h 0.96 and NS3h inh CB -4.
`CC(C)(C)C(=O)/C=C(O)\C(O)=C/C(=O)C(C)(C)C` gave Cy5 interf NS3h 0.96 and NS3h inh CB 17.
CC(C)(C)C(=O)/C=C(/O)C(=O)NCc1ccccc1 was read as Cy5 interf NS3h 0.85 and NS3h inh CB 6.
C=CCN1C(=O)/C(=C2\SC(=S)N(Cc3ccco3)C2=O)c2ccccc21 was read as Cy5 interf NS3h 0.98 and NS3h inh CB 17.
